Tau ThT inhib: tau fibrillization inhibition (ThT binding) | Potency, µM (doses to about 57.4 µM), inactives show top-dose activity, negative = inhibition, most hits filed as inhibitors | P10636 | actives 2.1% (n = 270,000) | recombinant tau K18 P301L, heparin-induced fibrillization, ThT fluorescence; also: potency is read from the fitted curve at half-maximal effect; nearly all actives have a fitted effect of over 55% in size
Target sequence (P10636 561-689 P618L limits assumed): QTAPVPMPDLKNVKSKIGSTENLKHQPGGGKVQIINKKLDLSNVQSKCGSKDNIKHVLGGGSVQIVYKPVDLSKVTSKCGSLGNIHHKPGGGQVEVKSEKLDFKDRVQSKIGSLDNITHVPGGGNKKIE
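Using a mix of unlabeled (15 uM) and Alexa 594-labeled (0.24 uM) tau K18 P301L, heparin-triggered fibrillization over 6 hr at 37 C was scored by ThT fluorescence.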
Tau fibril FP: tau fibrillization inhibition (FP). K18 P301L tau heparin fibrillization, Alexa594 FP, 6 h. AID 1468. actives 0.39% (n = 280,000). P10636. Potency, µM (titrated, usually from 57.7 µM), for inactives: top-dose activity, negative = inhibition, most hits filed as inhibitors; also: potency is read from the fitted curve at half-maximal effect; nearly all actives have a fitted effect of over 55% in size
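Read-out: fluorescence polarization of Alexa 594-labeled tau (0.24 uM), 555 nm excitation, 632 nm emission. Mixtures held 15 uM unlabeled K18 P301L, compound and 20 uM heparin, pH 7 acetate buffer, incubated 6 hr at 37 C.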
Coupling enz: counter-screen for Giardia aldolase inhibitors: coupling enzyme system; coupling enzyme system counterscreen, AmpLite Red fluorescence; activity change, negative = inhibition, % at 58.2 µM, hits read low; actives 0.67% (n = 290,000); AID 2472; in the data active = activity change below about -30%
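Compounds tested against the coupling enzymes alone at 57.5 uM final; readout was AmpLite Red fluorescence (525/598 nm) after 20 min at RT.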
Sfp PPTase inh: inhibitors of Bacillus subtilis Sfp phosphopantetheinyl transferase | Q9F4F7 | Biochemical Sfp PPTase activity, qHTS | Potency, µM, without a hit: largest response in the series, negative = inhibition, usual class: inhibitors | actives 3.5% (n = 310,000) | AID 1490;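 also: the enzyme is Sfp with the accession as filed and its product quenches rhodamine fluorescence; potency is read from the fitted curve at half-maximal effect; 0% = enzyme reaction without inhibitor and -100% = no enzyme wells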
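Fluorescence-quenching assay: 15 nM Sfp-PPTase preincubated 15 min at room temperature with compound, then 5 uM rhodamine-CoA and 12.5 uM BHQ-2-labelled YbbR peptide added. Fluorescence (ex 525/em 598 nm) read at start and after 30 min; difference gives rate.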
G9a inh: G9a (human) methyltransferase inhibition; Potency, µM (doses to about 102 µM), for inactives: at the highest dose activity, negative = inhibition, usual class: inhibitors; actives 8.8% (n = 350,000); AID 504332; G9a H3K9 monomethylation, AlphaScreen, 2 h; Q96KQ7; also: potency is read from the fitted curve at half-maximal effect; nearly all actives have a fitted effect of over 75% in size
Target sequence (Q96KQ7 913-1193 limits assumed): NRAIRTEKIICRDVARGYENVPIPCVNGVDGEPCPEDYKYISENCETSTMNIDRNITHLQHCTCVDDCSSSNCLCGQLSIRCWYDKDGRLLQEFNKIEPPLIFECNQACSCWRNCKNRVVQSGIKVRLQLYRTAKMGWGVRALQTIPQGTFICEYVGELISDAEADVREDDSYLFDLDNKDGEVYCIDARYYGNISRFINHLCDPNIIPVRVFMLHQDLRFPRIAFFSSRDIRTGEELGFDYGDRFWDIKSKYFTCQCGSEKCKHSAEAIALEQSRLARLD
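Quantitative HTS format: methyltransferase activity on a biotin-tagged H3K9 peptide is measured by AlphaScreen, using a rabbit anti-monomethyl-H3K9 antibody with streptavidin donor and anti-IgG acceptor beads. Final levels are 20 nM enzyme, 500 nM peptide, 20 uM SAM; 2 h RT.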
Tau fluor cs: counter-screen for tau fibril formation inhibitors; AID 1463; tau K18 P301L Alexa594 fluorescence, heparin fibrillization; Potency, µM (series often up to 57.7 µM), without a hit: top-dose activity change, negative = decrease; actives 0.93% (n = 280,000); also: potency is read from the fitted curve at half-maximal effect; nearly all actives have a fitted effect of over 55% in size
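Human tau K18 P301L (15 uM unlabeled, 0.24 uM Alexa 594-labeled) in 100 mM sodium acetate pH 7 with 20 uM heparin, 6 hr at 37 C. ThT 30 uM added, 1 hr ambient; Alexa 594 FP and total fluorescence read at 555/632 nm.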
Numbers without * were called inactive; ? = inconclusive; . = no result shown; [ ] = another dose, or the depositor's remark. Hits are enriched below; roughly 11% of the tested compounds scored in any of these assays. Unless noted, calls follow the shape of the dose curve; as a rule, active = well fitted curve in the direction sought with a large enough effect; inconclusive = small, poorly fitted or top-dose-only effect, or another doubt; inactive = no such curve, though single readings can be large; an effect the other way counts as inactive or inconclusive. Unless noted, % is scaled to controls: 0 for no effect and ±100 for the full control effect.

SMILES	Tau ThT inhib	Tau fibril FP	Coupling enz	Sfp PPTase inh	G9a inh	Tau fluor cs
NC(=O)c1cc(S(=O)(=O)NCC2CCC(C(=O)Nc3cccc(Cl)c3)CC2)cs1 (stereo not given)	9.7%	-14.7%	.	.	6.4%[59 µM]	-4.0%
CNC(=O)COc1coc(CN2CCN(c3ccc(F)cc3)CC2)cc1=O	.	.	.	13.8%	-7.8%	.
COc1cc(C(=O)OCCc2c(C)nc3nc[nH]n3c2=O)cc(OC)c1OC	-8.3%	0.8%	5.7	11.6%	-22.2%	-7.4%
O=C(CSCc1ccccc1Br)NNC(=S)NCc1ccco1	.	.	0.8	20.5%	39.8µM*	.
Cc1ccc(NC(=O)CSc2nc3ccc(NC(=O)CCc4ccccc4)cc3s2)c(C)c1	-6.7%	?	.	.	3.3%[59 µM]	-28.7%
CCN(CC)S(=O)(=O)c1ccc(OCC(=O)NC(=O)c2ccccc2OC)c([N+](=O)[O-])c1	.	.	-0.5	10.6%	59.3%	.
O=C(NNC(=S)NCC1CCCO1)c1cccc(S(=O)(=O)N2CCOCC2)c1 (stereo not given)	5.2%	-4.2%	-0.5	26.8%	50.1µM*	3.5%
CC(C)c1nn2c(=O)cc(COC(=O)c3ccccc3NC(=O)c3cccs3)nc2s1	-3.4%	0.0%	.	.	-2.8%[12.7 µM]	4.6%
CCN(CC)CCN(C(=O)c1ccc(Br)s1)c1nc2cc3c(cc2s1)OCO3	3.9%	3.0%	-2.4	6.7%	50.1µM*	-5.5%
CN(C)CCCN(C(=O)c1ccco1)c1nc2c(F)cc(F)cc2s1	-4.9%	5.1%	4.6	13.7%	1.1%	-6.4%
COCCn1c(=O)c(-c2ccc(F)cc2)nc2cnc(N(C)C)nc21	.	.	-1.5	10.7%	9.5%[0.501 µM]	.
O=C(COC(=O)C1CCN(c2ccc(C(F)(F)F)cn2)CC1)Nc1ccc(Cl)cn1	.	.	.	3.9%	-8.1%	.
Cc1ccc(C2Nc3cccc4cccc(c34)N2)s1	?	-16.9%	-4.6	?	12.6µM*	?
Nc1cccc(-n2nnnc2CN2CCOCC2)c1	10.3%	11.5%	-30.9*	5.2%	2.3%[59 µM]	4.6%
O=C1CC(NCC2CCCO2)C(=O)N1c1ccc(F)cc1 (stereo not given)	-3.3%	-4.0%	3.9	-16.0%	50.1µM*	-0.1%
Cc1cc(Cl)c(C(=O)Nc2cccc(C(F)(F)F)c2)c(C)n1	.	.	1.3	?	44.7µM*	.
COc1ccc(N2C(=NC(=O)C3CCCO3)SC3CS(=O)(=O)CC32)cc1 (stereo not given)	.	.	.	9.6%	4.7%	.
CCC(=O)NC(c1ccc(N(C)C)cc1)c1c(O)ccc2ccccc12 (stereo not given)	?	-1.4%	-4.0	2.3%	10µM*	?
O=C(CN1c2ccccc2Sc2ccccc21)NNC(=S)Nc1ccc(Cl)cc1Cl	?	14.8%	2.3	11.1%	65.6%[59 µM]	10µM*[quencher]
Cc1ccc(-c2ccc(CCC(=O)O)n2-c2ccc(C)c(Cl)c2)cc1	-19.3%	-8.7%	.	.	12.6µM*	-6.5%
O=C(CC1C(=O)Nc2ccccc2N1CC(=O)N1CCCC1)Nc1ccc(Br)cc1 (stereo not given)	.	.	.	.	0.282µM*	.
Cc1ccc(CCNC(=O)CCc2cn(Cc3ccccc3C)c3ccccc23)cc1	-7.5%	5.9%	.	.	-10.9%[59 µM]	-9.0%
COc1ccc(/C=N/NC(=O)CNC(=O)c2ccc3c(c2)OCCO3)c(C(=O)O)c1OC	.	.	5.2	13.4%	2.4%[59 µM]	.
O=C(Nc1nc2c(s1)CCCC2=O)c1cnccn1	-11.6%	-7.6%	-1.4	?	?	-8.9%
CCCCc1cc(-c2n[nH]c(=S)o2)c2ccccc2n1	.	.	7.5	-6.7%	4.47µM*	.
SMILES	Tau ThT inhib	Tau fibril FP	Coupling enz	Sfp PPTase inh	G9a inh	Tau fluor cs
COc1ccc(-c2nn(-c3ccccc3)cc2/C=C/C(=O)OCC(=O)Nc2ccccc2C#N)cc1	4.5%	1.6%	0.0	14.5%	24.5%[12.7 µM]	8.5%
COc1cccc(C(=O)NCC(c2cccs2)N2CCc3ccccc32)c1 (stereo not given)	.	.	.	.	31.6µM*	.
CC(/C=N/n1cnnc1)=C\c1ccco1	?	-3.9%	-2.5	-20.8%	?	-8.5%
CCN1CCN(CC(O)COC(c2ccccc2)c2ccccc2C)CC1 (stereo not given)	.	.	-4.0	?	3.16µM*	.
Cc1sc(N)c(C(=O)c2ccccc2)c1C	?	-16.2%	1.4	15.8µM*	.	-15.0%
COc1ccc2[nH]c(S(=O)Cc3ncc(C)c(OC)c3C)nc2c1 (stereo not given)	.	.	2.2	-24.2%	15.8µM*	.
COC(=O)C1=C(C)OC(N)=C(C#N)C1c1cc(C)sc1C (stereo not given)	3.6%	?	3.4	-11.1%	-3.0%	0.9%
COc1ccccc1-n1cc(-c2ccc(C)cc2)[nH]c1=S	.	.	0.0	-6.4%	?	.
Cc1ccc2c(cnn2C(=O)CCC(=O)N2CCCCC2C)c1 (stereo not given)	.	.	2.5	-3.7%	23.5%	.
COc1ccc(-c2cnnc(N/N=C/c3ccc(O)cc3)n2)cc1	?	1.2%	2.6	5.5%	1.7%	?
CC1CC(C)CN(CC(=O)NC(c2ccccc2)c2ccccc2)C1 (stereo not given)	-16.5%	5.4%	3.1	?	14.1µM*	-10.0%
COc1ccc(CNC(=O)C2Cc3cc(S(=O)(=O)N4CCCC4)ccc3N2C(C)=O)c(OC)c1 (stereo not given)	.	.	.	9.5%	22.4µM*	.
CC(C)c1ccc(C2=NC(c3ccncc3)=Nc3ccc(F)cc3N2)cc1	?	9.7%	.	.	-34.2%[59 µM]	?
Cc1cc(N2CCOCC2)ccc1/C=C1\NC(=O)N(Cc2ccccc2)C1=O	-16.6%	15.1%	-1.4	4.3%	50.1µM*	-29.6%
CCCn1c(N)c(N(CCOC)C(=O)CSCC(=O)Nc2cccc(C)c2)c(=O)[nH]c1=O	.	.	.	.	50.1µM*	.
CC(C)C(=O)NC(c1ccco1)c1c(O)ccc2ccccc12 (stereo not given)	-10.5%	-4.7%	-0.8	-2.4%	31.6µM*	-5.8%
O=C(COc1ccc(C(=O)O)cc1)Nc1cccc(C(F)(F)F)c1	0.7%	7.9%	4.0	13.6%	-31.0%	-5.5%
CC(/C=C1\SC(=S)N(CCCC(=O)Nc2ccc(C(=O)O)cc2)C1=O)=C\c1ccccc1	14.1µM*	-12.4%	-0.8	-10.2%	12.6µM*	-14.1%
O=C(O)[C@H]1Cc2ccccc2CN1S(=O)(=O)c1ccc(F)cc1	-2.1%	-4.9%	1.6	27.2%	-6.7%	-5.6%
CC(C)Sc1nc2sc3c(c2c(=O)n1-c1ccccc1)CCCC3	?	-6.5%	.	.	-16.9%[59 µM]	-5.5%

High-throughput results deposited in PubChem by National Center for Advancing Translational Sciences (NCATS).
